The full data set covers some 7,900 targets. This sample favours those with a hit. About 0.6% of all pairs of compound and target were hits.

Sequence of UniProt Q9BWT6 (Q9BWT6 whole entry, looked up): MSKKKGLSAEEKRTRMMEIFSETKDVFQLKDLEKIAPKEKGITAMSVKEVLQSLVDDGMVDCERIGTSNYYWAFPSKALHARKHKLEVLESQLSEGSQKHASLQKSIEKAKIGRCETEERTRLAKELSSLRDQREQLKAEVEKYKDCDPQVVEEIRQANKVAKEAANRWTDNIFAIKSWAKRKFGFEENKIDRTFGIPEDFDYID
Sequence of UniProt Q12986 (Q12986 whole entry, looked up): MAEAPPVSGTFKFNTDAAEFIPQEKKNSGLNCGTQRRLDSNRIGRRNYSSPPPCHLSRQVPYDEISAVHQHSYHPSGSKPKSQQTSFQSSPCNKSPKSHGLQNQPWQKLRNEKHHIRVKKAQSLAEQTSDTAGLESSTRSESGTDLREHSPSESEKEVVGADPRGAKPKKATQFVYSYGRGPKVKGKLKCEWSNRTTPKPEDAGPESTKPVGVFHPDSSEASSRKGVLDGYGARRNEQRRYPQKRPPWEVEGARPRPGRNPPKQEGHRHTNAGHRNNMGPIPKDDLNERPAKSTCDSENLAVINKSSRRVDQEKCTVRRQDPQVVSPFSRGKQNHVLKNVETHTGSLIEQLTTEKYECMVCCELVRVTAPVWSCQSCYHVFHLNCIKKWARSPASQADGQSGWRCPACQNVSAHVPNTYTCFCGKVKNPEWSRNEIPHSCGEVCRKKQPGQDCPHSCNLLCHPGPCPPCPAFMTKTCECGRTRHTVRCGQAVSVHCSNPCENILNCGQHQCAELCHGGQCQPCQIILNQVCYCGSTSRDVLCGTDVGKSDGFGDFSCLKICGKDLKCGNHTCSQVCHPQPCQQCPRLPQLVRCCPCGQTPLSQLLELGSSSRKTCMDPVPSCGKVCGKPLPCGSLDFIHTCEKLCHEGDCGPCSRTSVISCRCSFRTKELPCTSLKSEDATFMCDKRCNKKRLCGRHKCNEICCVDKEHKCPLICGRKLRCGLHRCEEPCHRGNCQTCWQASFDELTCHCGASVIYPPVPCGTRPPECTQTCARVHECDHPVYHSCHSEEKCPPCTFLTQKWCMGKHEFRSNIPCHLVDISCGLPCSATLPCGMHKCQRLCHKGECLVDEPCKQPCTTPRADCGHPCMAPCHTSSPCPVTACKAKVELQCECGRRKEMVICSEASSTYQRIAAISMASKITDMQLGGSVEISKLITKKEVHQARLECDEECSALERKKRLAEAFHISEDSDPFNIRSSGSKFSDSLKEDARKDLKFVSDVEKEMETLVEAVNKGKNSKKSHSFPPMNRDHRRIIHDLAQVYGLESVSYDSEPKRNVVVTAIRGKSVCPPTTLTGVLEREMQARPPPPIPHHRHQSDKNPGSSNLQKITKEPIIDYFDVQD
Sequence of UniProt Q9H1E3 (Q9H1E3 whole entry, looked up): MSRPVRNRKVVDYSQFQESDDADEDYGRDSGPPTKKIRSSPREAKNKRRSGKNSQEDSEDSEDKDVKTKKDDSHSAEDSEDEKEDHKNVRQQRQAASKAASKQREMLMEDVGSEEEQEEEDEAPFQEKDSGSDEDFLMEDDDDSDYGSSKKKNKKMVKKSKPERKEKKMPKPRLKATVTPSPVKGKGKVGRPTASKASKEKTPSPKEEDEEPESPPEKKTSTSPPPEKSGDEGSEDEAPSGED
Sequence of UniProt Q15003 (Q15003 whole entry, looked up): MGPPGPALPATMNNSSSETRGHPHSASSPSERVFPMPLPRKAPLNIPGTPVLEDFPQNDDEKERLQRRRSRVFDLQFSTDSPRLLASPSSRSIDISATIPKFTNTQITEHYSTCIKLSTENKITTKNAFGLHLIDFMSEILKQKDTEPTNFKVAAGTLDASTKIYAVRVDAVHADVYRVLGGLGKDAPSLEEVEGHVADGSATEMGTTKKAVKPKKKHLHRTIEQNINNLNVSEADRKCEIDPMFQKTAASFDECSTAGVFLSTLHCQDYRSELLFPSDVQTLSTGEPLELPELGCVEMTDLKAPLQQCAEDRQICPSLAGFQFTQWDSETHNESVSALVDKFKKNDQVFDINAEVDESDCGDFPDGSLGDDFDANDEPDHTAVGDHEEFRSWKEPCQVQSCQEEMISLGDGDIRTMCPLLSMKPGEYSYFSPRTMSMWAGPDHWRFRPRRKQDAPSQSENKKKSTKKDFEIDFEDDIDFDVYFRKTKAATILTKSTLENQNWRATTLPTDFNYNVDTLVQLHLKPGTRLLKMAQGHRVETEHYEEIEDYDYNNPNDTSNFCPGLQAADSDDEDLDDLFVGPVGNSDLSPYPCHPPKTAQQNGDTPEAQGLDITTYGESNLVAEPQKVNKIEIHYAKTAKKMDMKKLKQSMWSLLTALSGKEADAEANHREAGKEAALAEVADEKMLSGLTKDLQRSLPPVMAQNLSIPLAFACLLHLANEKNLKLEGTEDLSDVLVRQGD
Sequence of UniProt Q01804 (Q01804 whole entry, looked up): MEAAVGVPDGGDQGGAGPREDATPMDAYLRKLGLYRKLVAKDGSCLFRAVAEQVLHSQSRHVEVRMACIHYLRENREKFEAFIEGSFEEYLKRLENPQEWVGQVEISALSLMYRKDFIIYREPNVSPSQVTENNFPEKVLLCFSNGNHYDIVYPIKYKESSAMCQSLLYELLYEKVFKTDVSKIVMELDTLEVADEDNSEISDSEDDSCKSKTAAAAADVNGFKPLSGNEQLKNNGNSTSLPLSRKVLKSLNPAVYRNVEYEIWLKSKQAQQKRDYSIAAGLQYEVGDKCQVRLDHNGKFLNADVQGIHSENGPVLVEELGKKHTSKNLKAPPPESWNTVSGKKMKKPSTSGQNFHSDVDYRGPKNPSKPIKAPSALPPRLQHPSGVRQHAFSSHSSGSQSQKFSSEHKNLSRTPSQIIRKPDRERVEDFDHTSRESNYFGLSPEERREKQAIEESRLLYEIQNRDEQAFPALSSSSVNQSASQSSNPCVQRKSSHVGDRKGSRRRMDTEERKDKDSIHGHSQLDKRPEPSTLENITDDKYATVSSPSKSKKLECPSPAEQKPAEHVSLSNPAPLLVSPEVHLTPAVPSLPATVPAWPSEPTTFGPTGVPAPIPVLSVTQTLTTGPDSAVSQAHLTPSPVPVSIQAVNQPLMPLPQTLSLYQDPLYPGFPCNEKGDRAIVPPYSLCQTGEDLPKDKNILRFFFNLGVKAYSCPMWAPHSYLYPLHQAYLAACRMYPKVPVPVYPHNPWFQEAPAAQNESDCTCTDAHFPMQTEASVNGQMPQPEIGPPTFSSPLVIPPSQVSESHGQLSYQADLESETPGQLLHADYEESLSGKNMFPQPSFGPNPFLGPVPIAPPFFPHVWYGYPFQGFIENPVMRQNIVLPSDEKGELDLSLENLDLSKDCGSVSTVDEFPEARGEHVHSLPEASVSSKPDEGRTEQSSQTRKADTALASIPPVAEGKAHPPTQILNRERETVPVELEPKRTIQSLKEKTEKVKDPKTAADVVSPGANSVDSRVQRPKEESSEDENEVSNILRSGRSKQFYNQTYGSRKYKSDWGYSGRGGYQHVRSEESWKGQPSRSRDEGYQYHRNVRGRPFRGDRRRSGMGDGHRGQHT
Sequence of UniProt Q9NXX6 (Q9NXX6 whole entry, looked up): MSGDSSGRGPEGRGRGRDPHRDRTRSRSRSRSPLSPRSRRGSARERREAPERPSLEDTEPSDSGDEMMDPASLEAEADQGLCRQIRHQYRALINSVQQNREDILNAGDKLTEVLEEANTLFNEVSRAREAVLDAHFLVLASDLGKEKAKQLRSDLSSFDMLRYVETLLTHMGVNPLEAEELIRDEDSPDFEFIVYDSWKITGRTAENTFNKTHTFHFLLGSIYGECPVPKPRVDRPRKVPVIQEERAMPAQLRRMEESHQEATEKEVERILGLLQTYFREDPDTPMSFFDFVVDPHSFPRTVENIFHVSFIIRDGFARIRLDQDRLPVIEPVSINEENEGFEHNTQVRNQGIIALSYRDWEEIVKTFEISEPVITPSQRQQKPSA
Sequence of UniProt Q92692 (Q92692 whole entry, looked up): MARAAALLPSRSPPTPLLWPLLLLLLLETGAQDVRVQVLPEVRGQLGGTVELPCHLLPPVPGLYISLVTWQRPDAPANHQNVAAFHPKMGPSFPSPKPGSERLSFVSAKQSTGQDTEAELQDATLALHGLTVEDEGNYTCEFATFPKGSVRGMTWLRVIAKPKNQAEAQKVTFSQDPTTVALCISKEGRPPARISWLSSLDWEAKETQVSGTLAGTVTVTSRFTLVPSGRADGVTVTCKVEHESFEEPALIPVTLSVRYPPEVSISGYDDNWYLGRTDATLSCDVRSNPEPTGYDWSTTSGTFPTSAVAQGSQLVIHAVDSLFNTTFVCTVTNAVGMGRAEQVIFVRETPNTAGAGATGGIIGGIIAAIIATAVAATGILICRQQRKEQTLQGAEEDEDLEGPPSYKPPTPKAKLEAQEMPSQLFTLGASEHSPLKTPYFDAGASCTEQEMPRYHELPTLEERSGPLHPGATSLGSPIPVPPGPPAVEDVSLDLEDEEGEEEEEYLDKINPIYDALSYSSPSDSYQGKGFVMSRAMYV
Sequence of UniProt Q969V5 (Q969V5 whole entry, looked up): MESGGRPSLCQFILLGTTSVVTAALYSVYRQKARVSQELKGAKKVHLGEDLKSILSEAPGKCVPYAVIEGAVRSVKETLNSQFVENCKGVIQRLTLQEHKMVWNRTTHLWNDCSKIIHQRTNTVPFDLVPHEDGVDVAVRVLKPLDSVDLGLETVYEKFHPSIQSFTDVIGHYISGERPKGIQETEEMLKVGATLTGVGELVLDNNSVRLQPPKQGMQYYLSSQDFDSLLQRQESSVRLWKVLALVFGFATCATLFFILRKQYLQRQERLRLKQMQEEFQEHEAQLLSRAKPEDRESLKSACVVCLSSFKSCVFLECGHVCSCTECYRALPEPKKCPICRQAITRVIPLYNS
Sequence of UniProt P84157 (P84157 whole entry, looked up): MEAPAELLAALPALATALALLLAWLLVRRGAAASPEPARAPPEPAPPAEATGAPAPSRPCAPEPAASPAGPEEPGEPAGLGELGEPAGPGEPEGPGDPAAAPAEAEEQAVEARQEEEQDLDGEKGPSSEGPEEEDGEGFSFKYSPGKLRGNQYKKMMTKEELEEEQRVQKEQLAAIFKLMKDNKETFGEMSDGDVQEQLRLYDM

Compound in the first experiment: Cn1cncc1[C@@](N)(c1ccc(Cl)cc1)c1ccc2c(c1)c(-c1cccc(Cl)c1)cc(=O)n2C [tipifarnib]
The experiment is described as follows: log2 fold change, soluble protein after heating vs DMSO (PISA); higher = thermal stabilisation; K562 cells, 10 uM, 30 min; active = over 0.2 and 3.5 SD of the protein, either way, in both replicates (recomputed). In a few lines: (§1)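 K562 cells at 2×10^6 cells/mL were given 10 μM compound for 30 min. Aliquots then went through 3 min of heating across 48°C-58°C, were pooled, and were extracted in PBS with 0.5% NP-40 at 4°C, and the supernatant after 21,000xg for 90 min was quantified by TMTpro 16plex LC-MS/MS with channel sums equalised. Thermal stability relative to control samples, from duplicates, is given as log2 fold change.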
With NECTIN2 (UniProt Q92692), the log2 fold change was 0.008 (inactive).
The same measure, in the same setting: then NCAPH (UniProt Q15003), with -0.102 (inactive); and OSBPL8 (UniProt Q9BZF1), with -0.117 (inactive).
Regarding MPHOSPH10 (UniProt O00566), the log2 fold change was 0.246 (inactive).
For the target MTHFD1, A0A384N5Y3, the log2 fold change is -0.146 (inactive).
As for OXA1L (UniProt Q15070), the log2 fold change is 0.004 (inactive).
The same measure, in the same setting: the same measure for NPC1 (UniProt O15118): 0.038 (inactive); for MYO19 (UniProt Q96H55): 0.048 (inactive); for NCKAP1 isoform 2 (UniProt Q9Y2A7): -0.005 (inactive).
The same measure, in the same setting: the same measure for NSMCE4A (UniProt Q9NXX6): 0.026 (inactive); for MSTO1 (UniProt Q9BUK6): -0.096 (inactive); for MUL1 (UniProt Q969V5): -0.037 (inactive).
The same measure, in the same setting: the same measure for MKNK1 (UniProt Q9BUB5): -0.101 (inactive).
Consider NDUFS4 (UniProt O43181), for which the log2 fold change was 0.202 (inactive).
On the same count and under the same terms, then NUCKS1 (UniProt Q9H1E3), with 0.059 (inactive); and MSH3 (UniProt P20585), with -0.029 (inactive); and NMU (UniProt P48645), with 0.276 (inactive).
In the case of OSTC (UniProt Q9NRP0), the log2 fold change was -0.013 (inactive).
For NDUFB8 (UniProt O95169), the log2 fold change is 0.071 (inactive).
As for NFX1 (UniProt Q12986), the log2 fold change is 0.131 (inactive).
On to ORC5 (UniProt O43913), for which the log2 fold change was 0.031 (inactive).
The same measure, in the same setting: the same measure for NUDT16 (UniProt Q96DE0): -0.02 (inactive).
As for MRPL50 (UniProt Q8N5N7), the log2 fold change was -0.163 (inactive).
With NOSIP (UniProt Q9Y314), the log2 fold change is -0.128 (inactive).
Same read-out and setting: the same measure for NSMCE2 (UniProt Q96MF7): 0.008 (inactive); for NA, A0A096LPI6: -0.038 (inactive); for MRPS35 (UniProt P82673): 0.024 (inactive).
The same measure, in the same setting: then NA, A0A2R8Y3M9, with 0.08 (inactive); and MND1 (UniProt Q9BWT6), with 0.04 (inactive); and NOL11 (UniProt Q9H8H0), with 0.036 (inactive).
The same measure, in the same setting: then NCAPG (UniProt Q9BPX3), with -0.142 (inactive).
On to OTUD4 (UniProt Q01804), for which the log2 fold change is 0.064 (inactive).
With MTFR1L (UniProt Q9H019), the log2 fold change is -0.062 (inactive).
NFYC (UniProt Q13952): the log2 fold change is 0.038 (inactive).
On the same count and under the same terms, the same measure for MXRA7 (UniProt P84157): 0.018 (inactive); for MRPS27 isoform 2 (UniProt Q92552): -0.112 (inactive); for NCL (UniProt P19338): 0.225 (inactive).
On the same count and under the same terms, then NPEPPS (UniProt P55786), with -0.032 (inactive).

Compound in another experiment: FC(F)(F)c1ccc(/C=C/c2nc(COc3ccc(CCCCn4ccnn4)cc3)co2)cc1 [mubritinib]
The experiment is described as above. The gist of the method: as §1
On to NECTIN2 (UniProt Q92692), for which the log2 fold change was 0.023 (inactive).
For NCAPH (UniProt Q15003), the log2 fold change is 0.019 (inactive).
Same read-out and setting: then OSBPL8 (UniProt Q9BZF1), with 0.108 (inactive); and MPHOSPH10 (UniProt O00566), with -0.069 (inactive).
Turning to MTHFD1, A0A384N5Y3, the log2 fold change is 0.107 (inactive).
Still for that read-out and setting: then OXA1L (UniProt Q15070), with 0.003 (inactive); and NPC1 (UniProt O15118), with -0.027 (inactive); and NCKAP1 isoform 2 (UniProt Q9Y2A7), with 0.002 (inactive).
The same measure, in the same setting: the same measure for NSMCE4A (UniProt Q9NXX6): 0.552 (active).
With MSTO1 (UniProt Q9BUK6), the log2 fold change was 0.011 (inactive).
MUL1 (UniProt Q969V5): the log2 fold change was -0.023 (inactive).
Still for that read-out and setting: then MKNK1 (UniProt Q9BUB5), with 0.03 (inactive); and NDUFS4 (UniProt O43181), with 0.058 (inactive); and NUCKS1 (UniProt Q9H1E3), with 0.034 (inactive).
As to MSH3 (UniProt P20585), the log2 fold change was 0.167 (inactive).
On the same count and under the same terms, the same measure for OSTC (UniProt Q9NRP0): 0.044 (inactive).
Same read-out and setting: then NDUFB8 (UniProt O95169), with 0.027 (inactive).
On the same count and under the same terms, then NFX1 (UniProt Q12986), with -0.096 (inactive); and ORC5 (UniProt O43913), with 0.045 (inactive); and NUDT16 (UniProt Q96DE0), with 0.049 (inactive).
For MRPL50 (UniProt Q8N5N7), the log2 fold change was -0.039 (inactive).
For NOSIP (UniProt Q9Y314), the log2 fold change was -0.098 (inactive).
On the same count and under the same terms, then NSMCE2 (UniProt Q96MF7), with 0.009 (inactive); and NA, A0A096LPI6, with 0.024 (inactive).
For the target MRPS35 (UniProt P82673), the log2 fold change was 0.091 (inactive).
Same read-out and setting: the same measure for MND1 (UniProt Q9BWT6): 0.043 (inactive).
Consider NOL11 (UniProt Q9H8H0), for which the log2 fold change was -0.012 (inactive).
Same read-out and setting: the same measure for NCAPG (UniProt Q9BPX3): -0.003 (inactive).
The same measure, in the same setting: the same measure for OTUD4 (UniProt Q01804): -0.024 (inactive); for NFYC (UniProt Q13952): 0.066 (inactive); for MXRA7 (UniProt P84157): 0.002 (inactive).
With MRPS27 isoform 2 (UniProt Q92552), the log2 fold change is 0.119 (inactive).
Still for that read-out and setting: the same measure for NCL (UniProt P19338): -0.325 (inactive); for NPEPPS (UniProt P55786): 0.102 (inactive).
